# According to PubChem BioAssay AID720517 (National Center for Advancing Translational Sciences (NCATS), 2013):
# Results filed as inconclusive are left out. Where a call stands in place of a potency, no number is given. Calls of active or inactive are those of the source. The call rests on the fitted dose curve; in most records, active means well fitted activation curve with a large enough effect; inconclusive means small, poorly fitted or top-dose-only effect; inactive means flat fitted curve, though single readings scatter.
# Assay: qHTS for Inhibitors of Cell Surface uPA Generation: FP59 Counterscreen for Cherry-picked Compounds
# Conditions: FP59 anthrax toxin cytotoxicity counterscreen, cells; series mostly up to 115 µM
row,Compound,Potency
1,NC(=O)CC(NC(=O)Cc1cccc2ccccc12)c1ccc(N2CCN(c3ccccc3)CC2)c([N+](=O)[O-])c1 (stereo not given),inactive
2,Cc1ccccc1NC(=O)N1CCN(c2ncccn2)CC1,inactive
3,O=C(COC(=O)c1cccc([N+](=O)[O-])c1)NNC(=O)c1cccs1,inactive
4,S=C(Nc1ccccc1Oc1ccccc1)NC1CCCC1,inactive
5,CCNC(=S)NNC(=O)C(c1ccccc1)c1ccccc1,inactive
6,O=C(C[n+]1ccccc1)Nc1ccccc1C(F)(F)F,inactive
7,Cc1nc(NC(=O)CSc2nnc(C3CC3)n2C)sc1C(=O)N(C)C,inactive
8,O=C(CCc1ccccc1)NNC(=O)c1cccc(F)c1,inactive
9,COc1ccc(NC(=O)CC(C)CC(=O)NCc2ccccc2)c(OC)c1 (stereo not given),inactive
10,Cc1nc(NC(=O)COC(=O)CCc2ccccc2)c(Cl)cc1Cl,inactive
11,CCN(CC)S(=O)(=O)c1cc(NC(=O)COC(=O)C2CCC2)ccc1C,inactive
12,O=C(O)c1cc(N=Nc2c(O)[nH]c3ccc([N+](=O)[O-])cc23)ccc1Cl,inactive
13,Cc1cccc(C(=O)NCC(=O)OCC(=O)NC2CCCCCCC2)c1,inactive
14,COc1ccccc1CNC(=O)CCn1c(=O)oc2ccccc21,inactive
15,O=C(Nn1cnnc1)c1ccc(Cl)c(Cl)c1,inactive
16,CC(C)C(=O)Nc1nnc(SCc2cccc(F)c2)s1,inactive
17,Cc1ccc(N=C2SCCCN2C(=O)c2cccc(N3C(=O)CCC3=O)c2)cc1Cl,inactive
18,COCC(=O)N1CCC(n2nccc2NC(=O)c2ccccc2OC)CC1,inactive
19,CC(=O)c1ccc(NC(=O)Nc2ccc(Br)cc2C)cc1,inactive
20,Cc1ccc(Nc2nc(Cl)c(C=O)s2)cc1,inactive

row,Compound,Potency
1,C=CCOC(=O)C1=C[C@@H](c2coc3ccccc3c2=O)C[C@@H](OCc2ccc(CO)cc2)O1,inactive
2,O=C(CNC(=O)N1CC(=O)Nc2ccccc21)Nc1cc(Cl)ccc1Cl,inactive
3,CCC(C)Sc1nnc(NS(=O)(=O)Cc2ccccc2)s1 (stereo not given),inactive
4,CC(=O)Nc1sc(C)c(C)c1C(=O)OCC(=O)NC(C)c1ccccc1 (stereo not given),inactive
5,Cc1cccc(NC(=O)C2CCCN(S(=O)(=O)c3cccc4cccnc34)C2)c1 (stereo not given),inactive
6,COc1ccc(CC(=O)OCC(=O)NNC(=O)c2ccccc2)cc1,inactive
7,Cc1cccc(N2C(=O)c3cccc(Oc4ccc(Cl)cc4)c3C2=O)c1,inactive
8,CCCN1CCN(C2CCCCC2NS(=O)(=O)c2ccc(Cl)cc2)CC1 (stereo not given),inactive
9,COc1ccc(C2NC(=O)CCC2[N+](=O)[O-])c(OC)c1OC (stereo not given),inactive
10,Cc1cccc(Nc2ccc(NCc3ccccc3)nn2)c1,inactive
11,CCOC(=O)CN1C(=O)N[C@@H](c2ccccc2)C(C(C)=O)=C1C,inactive
12,C#CCOCCOCCOCCNc1nc(N2CCOCC2)nc(N2CCN(C(=O)[C@H](CCC(=O)O)n3cc([C@@H](N)CCCCN)nn3)CC2)n1,inactive
13,Cc1ccc([C@H]2C(C(=O)O)=CC[C@@H](c3cccc(C)c3)N2S(=O)(=O)c2ccc(C)cc2)cc1,inactive
14,CCOC(=O)N1CCN(C(=O)c2ccc3c(c2)sc2nc(-c4ccc(OC)cc4)cn23)CC1,inactive
15,CC1(C)CC(=O)C=C(c2ccc3ccccc3c2)C1,inactive
16,O=S(=O)(c1ccc2nc(N3CCN(c4ccccc4)CC3)ccc2c1)N1CCCCC1,inactive
17,O=C(Nc1cccc(C2=NCCN2)c1)Nc1cccc(C2=NCCN2)c1,inactive
18,Cc1cc2[nH]c(=O)c(=O)[nH]c2cc1S(=O)(=O)NC1CCC(C)CC1 (stereo not given),inactive
19,COCCn1c(SCC(=O)Nc2ccc(F)cc2)nc2ccccc2c1=O,inactive
20,Cn1cccc1Cc1nnc(SCC(=O)Nc2ccc3c(c2)OCCO3)n1-c1ccc(F)cc1,inactive
